Among the data in PubChem BioAssay (EPA / NIEHS) are outcome and AC50 values, retold here.

The AC50 is the midpoint of the concentration-response curve, whichever way the signal moves.

The source made the active and inactive calls. Rule for the calls: active = hit-call score of the fitted dose curve at least 0.9, where 1 is the maximum; inactive = score below 0.9.

Read-out in this test: Thyroid Hormone Responsive (THRSP), THRSP (gene 7069)
As to the kind of experiment: LTEA_HepaRG_THRSP: Life Technologies and Expression Analysis (LTEA) Assay for Thyroid Hormone Responsive (THRSP) using HepaRG (AID 2283536). To be noted: mRNA level, 48 h; actives raise or lower the signal. The method, then: LTEA_HepaRG is a cell based, multiplexed-readout assay that uses HepaRG, a human liver cell line, with measurements taken at 48 hours after chemical dosing on a 96-well plate.LTEA_HepaRG_THRSP is one of 102 assay component(s) measured in the LTEA HepaRG cell culture assay. It is a marker of NR mediated metabolism.Data from the assay component LTEA_HepaRG_THRSP was analyzed into 1 endpoint. This assay endpoint, LTEA_HepaRG_THRSP, was analyzed with bidirectional fitting relative to DMSO as the negative control and baseline of activity. Using a type of inducible reporter, measures of mRNA induction for gain or loss-of-signal activity can be used to understand regulation of transcription factor activity. To generalize the intended target to other relatable targets, this assay endpoint is annotated to the growth factor intended target family, where the subfamily is NR mediated metabolism.
A total of 1060 chemcials from the ToxCast library were tested in eight-point concentration-response experiments. Cell culture and cytotoxicity assays were conducted at Thermo Fisher Scientific's Custom Services facility (Madison, WI). A single lot of human HepaRG cells (Thermo Fisher Scientific, Frederick, MD) was used for the cell culture experiments. 96-well format collagen type I coated plates of human HepaRG cells were prepared using established methods. Briefly, cryopreserved HepaRG cells were thawed, plated at a density of approximately 100,000 cells/well in HepaRG Thaw, Plate, and General Purpose media (HPRG770, Thermo Fisher Scientific), and incubated for 48 hours. 0.5% DMSO was selected as vehicle control to balance the requisite need of DMSO in HepaRG cultures to maintain differentiation (for example, baseline metabolism, proportions of hepatocytes vs. cholangiocytes), while enabling further hepatic receptor pathway activation (for example, PXR and CAR) in response to chemical exposure. 48 hours after plating, the culture medium was replaced with HepaRG Serum-Free Incudtion Media. Cells were exposed to each test chemical in duplicate and maintained in CO2 incubators for another 48 hours. Chemical plates were thawed to room temperature and 200x concentrations of treatment groups were prepared. 8-point conentration-reponse curves were made with the highest exposure at 100 uM, followed by half-log dilutions, all in 0.5% DMSO. Each test plate contained variouse controls, induction positive controls (1mM phenobarbital), cytotoxicity positive controls ([…] aflatoxin B1), vehicle controls (0.5% DMSO), and total lysis controls (0.5% DMSO). Cell morphology images were taken using an Essen IncuCyte FLR automated microscope, with six 96-well plates imaged in about 24 minutes. Images were captured and exported and JPEG files. Spent culture media was transfered to black-well plates for the LDH assay, and remaining media was sorted at -80 C for later use. Cells were treated with RLT buffer and frozen until shipped for gene expression analysis. Total RNA was isolated from the cell suspension in 75 uL of Buffer RLT (Qiagen, Germantown, MD 20874) by Quintiles/Expression Analysis (Durham, NC) using a custom isolation procedure. Total RNA from each plate well was transferred to a preamplification plate. Fluidigm's 96.96 Dynamic ArrayTM (Fluidigm, Amsterdam, the Netherlands) technology was used for gene expression analyses by quantitative reverse transcription polymerase chain reaction (qRT-PCR, performed by Quintiles/Expression Analysis, Durham, NC)89. Standard TaqManTM Assays (Applied Biosystems/ThermoFisher Scientific, Foster City, CA) were used to assess the expression of 93 genes selected based on their selectivity and sensitivity to important hepatic receptors known to be modulated by environmental chemicals; importance in human hepatocyte functionality; and hepatotoxicity. […]
`CC(C)(O)c1ccc(CNC(=O)c2cccnc2Oc2ccc(F)cc2)cc1`: the result was inactive.
Take `CS(=O)(=O)c1ccc([C@@H](C[C@H]2CCC(=O)C2)C(=O)Nc2cnccn2)cc1Cl`: the AC50 was 27.2 µM (active).
Consider `NC=O`, for which the compound was classed as inactive.
The same measure, in the same setting: the result for `Oc1ccccc1O` reads “inactive”; that for `CCCCCCCCCC[N+](C)(C)[O-]`, “inactive”.
Consider `CCc1nc(N)nc(N)c1-c1ccc(Cl)cc1`, for which the AC50 is 76.3 µM (active).
Regarding `CC(C)(C)c1ccccc1`, the compound was called inactive.
For the compound `CCCC(=O)O`, the outcome was inactive.
In the case of `CN(C)C(=O)NC1(c2ccccc2)CCN(CC[C@@]2(c3ccc(F)c(F)c3)CN(C(=O)c3ccccc3)CCO2)CC1`, the AC50 is 29.7 µM (active).
For `O=C1c2c(O)cccc2Cc2cccc(O)c21`, the outcome was inactive.
Still for that read-out and setting: the same measure for `O=C(O)CC(O)(CC(=O)O)C(=O)O`: “inactive”; for `CC1(C)C(=O)NC(=O)N1CO`: “inactive”.
The same measure, in the same setting: the same measure for `OCC(O)CO`: “inactive”; for `NCCOCCOCCN`: “inactive”; for `O=C(NS(=O)(=O)/C=C/c1cccs1)c1ccc(F)cc1Br`: “inactive”.
In the case of `CC(=O)S[C@H](C(=O)N[C@H]1Cc2ccccc2[C@H]2CCC[C@@H](C(=O)O)N2C1=O)C(C)C`, the outcome was inactive.
Still for that read-out and setting: the same measure for `COc1ccc(OC(F)(F)F)cc1CN[C@H]1CCCN[C@H]1c1ccccc1`: “inactive”.
In the case of `Cc1c(C)c2c(c(C)c1O)CCC(C)(COc1ccc(CC3SC(=O)NC3=O)cc1)O2` (stereo not given), the AC50 is 27.1 µM (active).
Turning to `Cc1ccc(C(C)(C)C)c(O)c1`, the result was inactive.
The same measure, in the same setting: the result for `CC(N)=O` reads “inactive”; that for `O=NO`, “inactive”; that for `CCCCCCCCCCCCCCOS(=O)(=O)O`, “inactive”.
Still for that read-out and setting: the result for `CC(=O)O[C@]1(C(C)=O)CC[C@H]2[C@@H]3C=C(Cl)C4=CC(=O)[C@@H]5C[C@@H]5[C@]4(C)[C@H]3CC[C@@]21C` reads “inactive”.
On to `CC(=O)[C@@]1(O)CC[C@H]2[C@@H]3CCC4=CC(=O)CC[C@]4(C)[C@H]3CC[C@@]21C`, for which the AC50 was 50 µM (active).
For the compound `COc1ccc(C(=O)Nc2nc3ccccc3c(NCc3ccccc3)c2C#N)cc1`, the AC50 is 13.6 µM (active).
Regarding `Cc1cc(Cc2ccc(N)c(C)c2)ccc1N`, the call was inactive.
For `C/C=C/c1ccc(OC)cc1`, the outcome was inactive.
On the same count and under the same terms, the same measure for `Cc1cn([C@H]2C=C[C@@H](CO)O2)c(=O)[nH]c1=O`: “inactive”; for `CC(=O)OC1CC(C)OC(C)O1` (stereo not given): “inactive”; for `Cn1cnc2c1c(=O)[nH]c(=O)n2C`: “inactive”.
Same read-out and setting: the same measure for `O=C1CCCCC1`: “inactive”.
Same read-out and setting: the same measure for `CN(C)C(=O)NC1(c2ccccc2)CCN(CCC[C@]2(c3ccc(Cl)c(Cl)c3)CCCN(C(=O)c3ccccc3)C2)CC1`: “inactive”; for `NC1CCCCC1`: “inactive”; for `CCCCCCCCCCCCCCCCO`: “inactive”.
In the case of `O=C1O[C@H]([C@H](O)CO)C(O)=C1O`, the result was inactive.
Still for that read-out and setting: the same measure for `C=CCCCCCCCCCCCC`: “inactive”.
On the same count and under the same terms, the result for `N[C@@H](Cc1c[nH]c2ccccc12)C(=O)O` reads “inactive”; that for `O=C(N[C@@H](c1ccccc1)[C@@H]1CCCCN1)c1cccc(C(F)(F)F)c1Cl`, “inactive”; that for `CC(COCC(C)OC(=O)c1ccccc1)OC(=O)c1ccccc1` (stereo not given), “inactive”.
Still for that read-out and setting: the same measure for `C/C=C/C=C/C(=O)O`: “inactive”.
